Assay [1] is described as follows: qHTS Assay for Identifying Gametocytocidal Compounds (AID 743244).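 For max response: % is set by controls: 0 for no effect and ±100 for the full control effect; actives lower the fluorescent signal which means gametocytes are killed.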 Note: potency is the fitted concentration of half-maximal effect. The settings on record: P. falciparum 3D7 stage III-V gametocytes, alamarBlue, 72 h; max response: stronger effect = lower value. The gist of the method:
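In this qHTS viability screen, late-stage 3D7 gametocytes are incubated with compound for 72 h, then with alamarBlue for 24 h; reduced resorufin fluorescence marks killing.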

The nature of assay [2]: qHTS assay to identify small molecule inhibitors of chordoma cells - UCH-1 (AID 1259355). Note: nearly all actives have a fitted effect of over 55% in size. Note: potency is the fitted concentration of half-maximal effect. Particulars: UCH-1 chordoma viability, CellTiter-Glo, 48 h, combination, with auranofin plus four topoisomerase inhibitors; series mostly up to 46.1 µM. In short, it runs like this: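 Cells (800/well) were seeded and left overnight at 37 C, 5% CO2, then treated with drugs at 15 concentrations plus a combination mix of auranofin, camptothecin, doxorubicin, rubitecan and topotecan. Viability after 48hr was read by CellTiter-Glo luminescence.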
A general note: qHTS replaces the single test concentration by a dilution series.

Assay [3] can be described thus: qHTS assay to identify small molecule inhibitors of chordoma cells - UCH-2 (AID 1259356). Note: % is set by controls: 0 for no effect and ±100 for the full control effect. Particulars: UCH-2 chordoma viability, CellTiter-Glo ATP luminescence, 48 h; series mostly up to 46.1 µM.
Assay [4] can be described thus: P-glycoprotein substrates identified in KB-3-1 adenocarcinoma cell line, qHTS therapeutic library screen (AID 1346986). Note: % is set by controls: 0 for no effect and ±100 for the full control effect; nearly all actives have a fitted effect of over 60% in size. Particulars: KB-3-1 parental cells viability, CellTiter-Glo, 72 h; series mostly up to 44.5 µM. The gist of the method: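 Compounds were tested in dose-response against KB-3-1 and KB-8-5-11 cells at 37 degree C for 72 h, and viability was measured by luminescence. AC50 values came from curve fitting with class-based activity calls.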

Assay [5] can be described thus: qHTS assay for cell viability of HEK293 cells (AID 743288). Note: % is set by controls: 0 for no effect and ±100 for the full control effect; nearly all actives have a fitted effect of over 50% in size. Particulars: ATP luminescence (CellTiter-Glo), 18 h, stronger effect = lower value. The gist of the method: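 The Tox21 protocol used parental HEK293 cells treated for 18 h at 37 C with compounds delivered by pintool; ATP-coupled luminescence after 30 min at room temperature gave viability.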
Assay [6] can be described thus: qHTS assay for cell viability of the p53RE-bla HCT-116 cell line (AID 743292). Note: % is set by controls: 0 for no effect and ±100 for the full control effect; nearly all actives have a fitted effect of over 55% in size. The settings on record: p53RE-bla HCT-116 viability, ATP luminescence, 16 h; series mostly up to 95 µM. In short, it runs like this:
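Viability of compound-treated p53RE-bla HCT-116 cells is taken from ATP-dependent luciferase luminescence. Treatment lasts 16 h at 37 C after a 5 h settling period; detection follows 30 min at room temperature.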

The nature of assay [7]: qHTS profiling for inhibitors of Plasmodium falciparum (3D7) proliferation (AID 743322).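 Note: infected erythrocytes exposed to compound for 72 h before lysis; 100% = DMSO vehicle wells and 0% = 0.29 µM artemisinin.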 Particulars: P. falciparum 3D7 proliferation; at 28.7 µM (top of the series) unless noted. The gist of the method: (§1)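 Erythrocytes infected with P. falciparum (0.3% parasitemia, 2.5% hematocrit) incubated with compounds 72 h at 37 C, 5% CO2. Lysis with saponin/Triton buffer containing SYBR Green I, overnight at room temperature in the dark; DNA fluorescence (485/535 nm) normalised to 0.29 uM artemisinin and DMSO.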

Assay [8] can be described thus: qHTS profiling for inhibitors of Plasmodium falciparum (DD2) proliferation (AID 743323; call rule not given here). Particulars: lower = more inhibition; at 28.7 µM (top of the series) unless noted. In short, it runs like this:
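P. falciparum Dd2-infected erythrocytes (0.3% parasitemia, 2.5% hematocrit) exposed 72 h at 37 C, 5% CO2. Lysis with SYBR Green, overnight at room temperature, fluorescence 485/535 nm; normalized to 0.29 uM artemisinin and DMSO.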

Assay [9] can be described thus: qHTS profiling of the MIPE4 collection as inhibitors of Plasmodium falciparum (3D7) proliferation (AID 743344; call rule not given here;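 note: scaled between DMSO vehicle wells and 0.29 µM artemisinin as full inhibition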). Particulars: P. falciparum 3D7 in erythrocytes, SYBR Green DNA fluorescence, 72 h; at 28.5 µM (top of the series) unless noted. In short, it runs like this: as §1
Assay [10] can be described thus: qHTS profiling of the MIPE4 collection as inhibitors of Plasmodium falciparum (DD2) proliferation (AID 743345; call rule not given here). Particulars: P. falciparum Dd2 in erythrocytes, SYBR Green DNA, 72 h; at 28.5 µM (top of the series) unless noted. The gist of the method:
as §1

Assay [11] can be described thus: qHTS profiling of the MIPE4 collection as inhibitors of Plasmodium falciparum (DD2) proliferation (Rep 2) (AID 743346; call rule not given here). The settings on record: P. falciparum Dd2 in erythrocytes, SYBR Green DNA, 72 h; at 28.5 µM (top of the series) unless noted. The gist of the method: as §1
A short description of assay [12]: qHTS profiling of the MIPE4 collection as inhibitors of Plasmodium falciparum (HB3) proliferation (AID 743347; call rule not given here;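 note: plate controls were DMSO vehicle wells for no effect and artemisinin wells for full effect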). The settings on record: P. falciparum HB3 in erythrocytes, SYBR Green DNA, 72 h; at 28.5 µM (top of the series) unless noted. In short, it runs like this:
as §1

Where “and” joins values, the source holds several entries; their conditions need not be identical. Identical values can stand only once. Results filed as inconclusive are left out. Calls of active or inactive are those of the source. Unless noted, calls come from the whole dose curve; as a rule, active = well fitted curve in the direction sought with a large enough effect; inconclusive = small, poorly fitted or top-dose-only effect, or another doubt; inactive = no such curve, though single readings can be large; an effect the other way counts as inactive or inconclusive.

In the case of `C/C1=C2N=C(/C=C3N=C(/C(C)=C4\[N-][C@@](C)([C@@H]5N=C1[C@](C)(CCC(=O)NCC(C)OP(=O)(O)O[C@H]1[C@@H](O)[C@@H](n6cnc7cc(C)c(C)cc76)O[C@@H]1CO)[C@H]5CC(N)=O)[C@@](C)(CC(N)=O)[C@@H]4CCC(N)=O)[C@@](C)(CC(N)=O)[C@@H]\3CCC(N)=O)C(C)(C)[C@@H]/2CCC(N)=O.CC(=O)O.[Co]` (some centres undefined), in assay [1], the Potency was 20 µM (active). Also, the Potency result in assay [2], in assay [3] and in assay [4] was “inactive” in each case.

For `CO[C@H]1C[C@H](O[C@H]2[C@H](C)[C@@H](O[C@@H]3O[C@H](C)C[C@H](N(C)C)[C@H]3OC(C)=O)[C@@H](C)C[C@]3(CO3)C(=O)[C@H](C)[C@@H](OC(C)=O)[C@@H](C)[C@@H](C)OC(=O)[C@@H]2C)O[C@@H](C)[C@@H]1OC(C)=O`, in assay [1], the max response is 7.91% (inactive). For the same molecule, the Potency entry in [2] and in assay [3] was “inactive” throughout.

As for `CO/N=C(\C(=O)N[C@@H]1C(=O)N2C(C(=O)O)=C(CSc3cnns3)CS[C@H]12)c1csc(N)n1`, in assay [1], the max response is 2.82% (inactive). Also, the Potency result in assay [2] and in assay [3] was “inactive” each time.

For the molecule `CO[C@H]1C=CO[C@@]2(C)Oc3c(C)c(O)c4c(O)c(c(/C=N/N5CCN(C6CCCC6)CC5)c(O)c4c3C2=O)NC(=O)/C(C)=C\C=C[C@H](C)[C@H](O)[C@@H](C)[C@@H](O)[C@@H](C)[C@H](OC(C)=O)[C@@H]1C`, in assay [1], the Potency was 10 µM (active). Besides, the Potency result in assay [2] and in assay [3] was “inactive” throughout.

For the molecule `O=C(COc1ccc(Cl)cc1)OCCNC12CC3CC(CC(C3)C1)C2`, the max response in assay [1] was -2.86% (inactive). The Potency result in assay [2] and in [3] was “inactive” in each case.

Consider `CCOC(C)=O`, for which the values for the max response in assay [1] and in [5] were 12.9% (inactive) and 2.28% (inactive), respectively. Further, in assay [6], the molecule was classed as inactive. Moreover, the Potency result in [2] and in assay [3] was “inactive” throughout.

Take `CCC1OC(=O)C[C@@H](O)[C@H](C)[C@@H](O[C@@H]2O[C@H](C)C[C@H](N(C)C)[C@H]2O)[C@@H](CC=O)C[C@@H](C)C(=O)/C=C/[C@]2(C)OC2C1C` (some centres undefined): in assay [1], the Potency is 10 µM (active). In addition, the Potency entry in assay [2] and in assay [3] was “inactive” each time.

With `CNC(C)[C@@H]1CC[C@@H](N)[C@@H](O[C@H]2[C@H](O)[C@@H](O[C@H]3OC[C@](C)(O)[C@H](NC)[C@H]3O)[C@H](N)C[C@@H]2N)O1` (some centres undefined), in [1], the max response is 5.9% (inactive). For the same molecule, the Potency result in [2] and in assay [3] was “inactive” each time.

For `COC(=O)C1=C(C#N)NC(C)=C(C(=O)OC(C)C)C1c1cccc([N+](=O)[O-])c1` (centres undefined), the max response in assay [1] is 13.2% (inactive). Further, the Potency result in [2] and in assay [3] was “inactive” in each case.

Consider `Nc1ccn([C@H]2CS[C@@H](CO)O2)c(=O)n1`, for which the max response in assay [1] is 6.99% (inactive) and 7.67% (inactive); in assay [5], -4.28% (inactive). Further, the outcome in assay [6] was inactive. Moreover, the Potency entry in assay [2] and in [3] was “inactive” throughout.

As to `CC[C@H]1OC(=O)[C@H](C)[C@@H](O[C@H]2C[C@@](C)(OC)[C@@H](O)[C@H](C)O2)[C@H](C)[C@@H](O[C@@H]2O[C@H](C)C[C@H](N(C)C)[C@H]2O)[C@](C)(O)C[C@@H](C)/C(=N\OCOCCOC)[C@H](C)[C@@H](O)[C@]1(C)O`, the max response in assay [1] is -7.41% (inactive) and 9.46% (inactive). For the same molecule, the Potency result in assay [2] and in assay [3] was “inactive” each time.

As to `CC1=C(/C=C/C(C)=C/C=C/C(C)=C/CO)C(C)(C)CCC1`, the max response in assay [1] is 11.8% (inactive); in [5], -9.33% (inactive) and -12.3% (inactive). Besides, in assay [6], the molecule was called inactive. Also, the Potency entry in assay [2] and in [3] was “inactive” throughout.

Regarding `CC1=C(/C=C/C(C)=C/C=C/C(C)=C/C=C/C=C(C)/C=C/C=C(C)/C=C/C2=C(C)C(=O)CCC2(C)C)C(C)(C)CCC1=O`, in assay [1], the max response was 6.31% (inactive). Also, the Potency result in assay [2] and in assay [3] was “inactive” in each case.

Turning to `COc1cc([C@@H]2c3cc4c(cc3[C@@H](O[C@@H]3O[C@@H]5CO[C@@H](C)O[C@H]5[C@H](O)[C@H]3O)[C@H]3COC(=O)[C@H]23)OCO4)cc(OC)c1O`, in assay [1], the max response was -3.58% (inactive). The Potency result in assay [2] and in assay [3] was “inactive” in each case.

As to `COc1ccc(C[C@H](N)C(=O)N[C@H]2[C@@H](O)[C@H](n3cnc4c(N(C)C)ncnc43)O[C@@H]2CO)cc1`, the Potency in assay [1] is 1.05 µM (active); in assay [2], 11.2 µM (active).

`CCN(CC)Cc1cc(Nc2ccnc3cc(Cl)ccc23)ccc1O`: in [7], the remaining parasite growth % (stronger effect = lower value) worked out at 1.29% [at 9.63 µM]. Moreover, in assay [8], the activity, percent of control was 2.43% [at 9.63 µM]. The molecule further registered a parasite growth, % of DMSO control in assay [9] of 4.69% [at 9.64 µM]. For the same molecule, the parasite growth remaining, % of DMSO control (lower = more inhibition) in [10] was found to be 9.46% [at 9.64 µM]. In assay [11], this molecule yielded a parasite growth, % of control (lower = inhibition) of 11.1% [at 9.64 µM]. For the same molecule, in assay [12], the growth, % of control was 3.47% [at 9.64 µM]. Further, the Potency entry in [2] and in assay [3] was “inactive” in each case.

`CCC(=O)O[C@@H]1CC(=O)O[C@H](C)C/C=C/C=C/[C@H](O)[C@H](C)C[C@H](CC=O)[C@H](O[C@@H]2O[C@H](C)[C@@H](O[C@H]3C[C@@](C)(O)[C@@H](OC(=O)CC)[C@H](C)O3)[C@H](N(C)C)[C@H]2O)[C@H]1OC`: the max response in assay [1] is 4.15% (inactive). The Potency entry in assay [2] and in assay [3] was “inactive” in each case.

As to `O=C(Nc1cccc(C(F)(F)F)c1)c1cc(Br)cc(Br)c1O`, the max response in assay [1] was -2.44% (inactive). Also, the Potency in assay [2] was 12.6 µM (active).

The values above are taken from PubChem BioAssay (NCATS).
